Screening results: PubChem BioAssay, National Center for Advancing Translational Sciences (NCATS)
GLS inhibitor: qHTS for Inhibitors of Glutaminase (GLS); 410,000 tested, 0.21% active; Glutaminase kidney isoform, mitochondrial (Homo sapiens), O94925; Potency, µM (titrated, usually from 45.5 µM), for the others: at the top dose activity change, negative = inhibition, hits mostly inhibitors; GLS enzymatic activity, qHTS titration; further: on the % scale 0 is the no-effect control and ±100 the full control effect
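Two-point fluorescence kinetic (t0, 30 min RT) for hKGA; glutamate detected via glutamate oxidase–HRP–Amplex Red. Substrate: 1 mM L-glutamine solution; buffer 45 mM KH2PO4, pH 8.2.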
HP1b binding inh: HTS for Inhibitors of HP1-beta Chromodomain Interactions with Methylated Histone Tails; AlphaScreen HP1-beta / biotin-H3K9me3 peptide binding; Potency, µM (top dose mostly 114 µM), inactives show at the top dose activity change, negative = inhibition, most hits filed as inhibitors; 390,000 tested, 0.56% active; AID 540317, 2011; further: nearly all actives have a fitted effect of over 70% in size
Target sequence (P83916 whole entry, looked up): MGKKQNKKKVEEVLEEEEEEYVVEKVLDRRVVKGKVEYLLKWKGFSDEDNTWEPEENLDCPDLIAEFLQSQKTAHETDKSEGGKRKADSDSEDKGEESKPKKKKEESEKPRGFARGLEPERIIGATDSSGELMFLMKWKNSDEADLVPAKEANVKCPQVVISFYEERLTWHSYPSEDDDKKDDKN
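Compound inhibition of the preformed complex between 50 nM HP1-beta and 50 nM biotinylated H3K9me3 peptide was read by AlphaScreen. Buffer was PBS pH 7.4 with 0.01% Tween-20. Incubations ran 30 min at room temperature, with 10 ug/mL donor/acceptor beads.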
BAZ2B inh: qHTS Assay for Inhibitors of BAZ2B; Bromodomain adjacent to zinc finger domain protein 2B (Homo sapiens), Q9UIF8; AlphaScreen BAZ2B-H3K14Ac peptide displacement; Potency, µM (highest dose often 114 µM), inactives show at the highest dose activity change, negative = inhibition, usual class: inhibitors; 360,000 tested, 4.4% active; AID 504333, 2011; further: on the % scale 0 is the no-effect control and ±100 the full control effect; nearly all actives have a fitted effect of over 60% in size
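AlphaScreen luminescence quantifies BAZ2B engagement of H3K14Ac peptide; the protein and biotinylated peptide are both at 50 nM final, buffer PBS pH 7.4 with 0.01% Tween-20, all steps at room temperature.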
G9a inh: qHTS Assay for Inhibitors of Histone Lysine Methyltransferase G9a; Histone-lysine N-methyltransferase EHMT2 (Homo sapiens), Q96KQ7; G9a H3K9 monomethylation, AlphaScreen, 2 h; Potency, µM (titrated, usually from 102 µM), for the others: at the highest dose activity, negative = inhibition, actives largely listed as inhibitors; 350,000 tested, 8.8% active; further: on the % scale 0 is the no-effect control and ±100 the full control effect; nearly all actives have a fitted effect of over 75% in size
Target sequence (Q96KQ7 913-1193 limits assumed): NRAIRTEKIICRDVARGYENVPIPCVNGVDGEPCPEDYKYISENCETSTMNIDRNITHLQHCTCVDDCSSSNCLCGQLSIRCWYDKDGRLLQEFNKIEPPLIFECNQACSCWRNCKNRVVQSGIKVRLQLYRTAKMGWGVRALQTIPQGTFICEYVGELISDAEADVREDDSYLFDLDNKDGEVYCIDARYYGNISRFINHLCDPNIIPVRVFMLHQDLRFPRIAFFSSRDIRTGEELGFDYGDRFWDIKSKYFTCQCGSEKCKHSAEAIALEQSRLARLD
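AlphaScreen detection with an anti-monomethyl H3K9 antibody quantified product after a 2 h room-temperature reaction containing 500 nM biotinylated H3K9 peptide, 20 µM SAM and 20 nM enzyme, which had been preincubated 15 min with compound.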
JMJD2A Tudor: qHTS Assay for Inhibitors of JMJD2A-Tudor Domain; AID 504339, 2011; 390,000 tested, 4.4% active; Potency, µM (highest dose often 114 µM), without a hit: at the top dose activity change, negative = inhibition, usual class: inhibitors; AlphaScreen JMJD2A-Tudor / H3K4me3 peptide binding; Lysine-specific demethylase 4A (Homo sapiens), O75164; further: on the % scale 0 is the no-effect control and ±100 the full control effect; nearly all actives have a fitted effect of over 50% in size
* marks the source's active call; other numbers are inactive results; ! = repeats disagree; [ ] = remark or other dose. Hits are enriched below; roughly 10% of the tested compounds scored in any of these assays. The call rests on the fitted dose curve; in most records, active means well fitted curve in the direction sought with a large enough effect; inconclusive means small, poorly fitted or top-dose-only effect, or another doubt; inactive means no such curve, though single readings can be large; an effect the other way counts as inactive or inconclusive. Potency means the concentration at half of the fitted maximal effect.

How did CCCOC1(C(F)(F)F)NC(=O)N(c2ccc(Cl)cc2)C1=O (stereo not given) do in these assays?
GLS inhibitor: -17%; HP1b binding inh: 39%; BAZ2B inh: 14%; G9a inh: 17%[59 µM]; JMJD2A Tudor: 12%

Results for Cc1ccc2nc(SCC(=O)Nc3ccc(C)c([N+](=O)[O-])c3)[nH]c2c1 ?
GLS inhibitor: 0%; HP1b binding inh: 1%; BAZ2B inh: inconclusive; G9a inh: 11µM*; JMJD2A Tudor: -25%

Results for Cc1cccc(-n2c(CNC(=O)c3cccc([N+](=O)[O-])c3C)n[nH]c2=S)c1 ?
GLS inhibitor: 2%; HP1b binding inh: 17%; G9a inh: 11µM*; JMJD2A Tudor: 16µM*

How did CCOC(=O)CSC1=C(C#N)C(=O)NC(c2ccc(OC)c(OC)c2)S1 (stereo not given) do in these assays?
GLS inhibitor: 13%; HP1b binding inh: inconclusive; BAZ2B inh: 50µM*; G9a inh: inconclusive; JMJD2A Tudor: 40µM*

What do the screens show for `O=C(O)c1ccc(/C=N/N2CCN(Cc3ccc(Cl)cc3)CC2)cc1`?
GLS inhibitor: -3%; HP1b binding inh: 28%; BAZ2B inh: -3%; JMJD2A Tudor: -15%

How did C#Cc1cccc(N2C(=O)C3C4C=CC(C3C2=O)C2C(=O)N(c3cccc(C#C)c3)C(=O)C42)c1 (stereo not given) do in these assays?
GLS inhibitor: 1%; HP1b binding inh: 14%; JMJD2A Tudor: -8%

How did CC1=NNC(=O)C1CC(=O)N/N=C/C(Br)=C/c1ccccc1 (stereo not given) do in these assays?
GLS inhibitor: 18%; HP1b binding inh: 41%; BAZ2B inh: -6%; G9a inh: -2%; JMJD2A Tudor: -6%

Results for COc1ccc(NC2CCCN(C(=O)CCOc3ccccc3)C2)cc1 (stereo not given) ?
GLS inhibitor: 2%; HP1b binding inh: -19%; BAZ2B inh: 25µM*; JMJD2A Tudor: inconclusive

How did Oc1cc(CNCc2ccccc2)c(O)cc1CNCc1ccccc1 do in these assays?
GLS inhibitor: 18µM*; HP1b binding inh: 32µM*; JMJD2A Tudor: 7.9µM*

Results for O=C(COc1ccc(S(=O)(=O)NCc2ccccc2)cc1Cl)NCc1ccccn1 ?
GLS inhibitor: 2%; HP1b binding inh: -4%; BAZ2B inh: -38%; G9a inh: 45µM*; JMJD2A Tudor: -13%

What do the screens show for `Cc1cccnc1Nc1nc(-c2ccccn2)cs1`?
GLS inhibitor: 22%; HP1b binding inh: 20%; BAZ2B inh: 14µM*; G9a inh: 19%[12.7 µM]; JMJD2A Tudor: 45µM*

Results for C[n+]1ccc(/C=C/c2ccc(Br)cc2)cc1 ?
GLS inhibitor: -6%; HP1b binding inh: 14%; BAZ2B inh: 56µM*; G9a inh: inconclusive; JMJD2A Tudor: -3%

Results for CC(=O)NCc1ccc(S(=O)(=O)NC(C(=O)O)C(C)C)cc1 (stereo not given) ?
GLS inhibitor: -3%; HP1b binding inh: 27%; BAZ2B inh: -20%; G9a inh: inconclusive; JMJD2A Tudor: 2%

What do the screens show for `CN1CCN(c2ncnc3c2ncn3[C@H]2CN(C)C[C@@H](CO)O2)CC1`?
GLS inhibitor: -4%

Results for O=C(CN1CCN(S(=O)(=O)c2ccc(F)c(Cl)c2)CC1)N1CCc2ccccc2C1 ?
GLS inhibitor: -2%; HP1b binding inh: 27%; JMJD2A Tudor: -10%

What do the screens show for `COc1cccc(N2CC(NC(=O)C3CC3)CC2=O)c1` (stereo not given)?
GLS inhibitor: 2%; HP1b binding inh: 31%; BAZ2B inh: -1%; G9a inh: -3%[59 µM]; JMJD2A Tudor: 2%

How did CCOc1ccc2c(c1)[nH]c(=S)n2C do in these assays?
GLS inhibitor: -9%; HP1b binding inh: -34%; BAZ2B inh: -15%; G9a inh: 7.9µM*; JMJD2A Tudor: 56µM*

What do the screens show for `CCN(CC)c1ccc(/C=N/NC(=O)OC(C)(C)C)cc1`?
GLS inhibitor: 3%; HP1b binding inh: -1%; BAZ2B inh: inconclusive; G9a inh: 50µM*; JMJD2A Tudor: -20%
